Assay results taken from PubChem BioAssay (Tox21).
A number with no mark means an inactive call. Entries that show only a call come without a potency. Calls of active or inactive are those of the source. Calls follow the shape of the full dose curve.

target: Estrogen receptor (Homo sapiens) (UniProt P03372); assay: qHTS assay to identify small molecule agonists of the estrogen receptor alpha (ER-alpha) signaling pathway in the presence of an antagonist (AID 1259383); details: VM7Luc4E2 cells, ERE-luciferase, +ICI-182,780, 22 h; series mostly up to 92.4 µM; also: nearly all actives have a fitted effect of over 15% in size; as to activation: top concentration of the series differs between compounds
Excerpt: National Center for Advancing Translational Sciences [NCATS] NIH Chemical Genomics Center [NCGC] U.S. Environmental Protection Agency [EPA] National Institutes of Environmental Health Sciences [NIEHS] National Toxicology Program [NTP] Assay overview: Estrogen receptor (ER), a member of nuclear hormone receptor plays an important role in development, metabolic homeostasis and reproduction. Two subtypes of ER, ER-alpha and ER-beta, have similar expression patterns with some uniqueness in both types. Endocrine disrupting chemicals (EDCs) and their interactions with steroid hormone receptors like ER causes disruption of normal endocrine function. Therefore, it is important to understand the effect of environmental chemicals in ER signaling pathway. For identifying ER agonists, VM7Luc4E2 cell line has been used in the current assay. VM7Luc4E2 cell line (provided by Denison MS, University of California) endogenously expresses full-length ER-alpha and is stably transfected with a plasmid containing four estrogen responsive elements (ERE) upstream of a luciferase reporter gene. This current screening for measuring luciferase reporter gene activity using VM7Luc4E2 cells against Tox21 10K library collection is a confirmation study on agonist mode screening in presence of ER-antagonist (ICI-182,780) at 10.0nM final concentration.
Assay Protocol Summary: VM7Luc4E2 cells were cultured in phenol red free assay medium containing 10% charcoal stripped FBS for 5 days prior to the assay. The cells were dispensed at 4,000 cells in 4uL of assay medium per well into white wall/solid-bottom 1536-well plates (Corning Life Sciences, Corning, NY) using a Multidrop Combi (Thermo Fisher Scientific Inc., Waltham, MA) dispenser. After the assay plates were incubated at 37C and 5% CO2 for 24hr, 1uL of 10.0nM (final concentration) ICI-182,780 or assay buffer was added using two separate tips of Flying Reagent Dispenser (FRD, Aurora Discovery, San Diego, CA). Then 23nL of compounds dissolved in DMSO at 15 concentrations and positive controls or DMSO only was transferred to the assay plates by a Pintool station (Wako, San Diego, CA). The assay plates were incubated at 37C and 5% CO2 for 22hr. For luciferase read, 4uL/well ONE-Glo reagent (Promega Corporation, Madison, WI) was added to each well using FRD and after 30min incubation at room temperature, luminescence signal was measured on ViewLux plate reader (PerkinElmer, Shelton, CT).
Potency is read from the fitted curve at half-maximal effect.

Chain of Estrogen receptor (Homo sapiens) (P03372 whole entry, looked up): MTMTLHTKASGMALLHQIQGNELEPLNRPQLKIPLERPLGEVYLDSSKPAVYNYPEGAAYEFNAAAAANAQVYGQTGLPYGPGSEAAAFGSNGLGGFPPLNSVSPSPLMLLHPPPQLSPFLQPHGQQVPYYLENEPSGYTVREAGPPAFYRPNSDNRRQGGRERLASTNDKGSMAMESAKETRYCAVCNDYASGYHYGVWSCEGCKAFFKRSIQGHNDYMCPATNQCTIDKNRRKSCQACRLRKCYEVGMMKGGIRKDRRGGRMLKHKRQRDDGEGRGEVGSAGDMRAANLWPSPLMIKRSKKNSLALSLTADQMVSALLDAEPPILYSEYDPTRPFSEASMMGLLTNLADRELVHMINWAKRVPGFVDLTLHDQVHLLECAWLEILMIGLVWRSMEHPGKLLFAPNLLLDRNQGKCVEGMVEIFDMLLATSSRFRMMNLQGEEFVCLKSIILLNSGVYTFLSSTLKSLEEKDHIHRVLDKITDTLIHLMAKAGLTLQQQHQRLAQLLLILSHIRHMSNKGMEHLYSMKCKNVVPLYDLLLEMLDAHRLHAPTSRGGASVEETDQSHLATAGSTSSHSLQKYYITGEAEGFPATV

Row | Compound | Potency | activation
1 | [Cl][Nd]([Cl])[Cl] | inactive | –
2 | Cc1ccc2c(c1[N+](=O)[O-])C(=O)c1ccccc1C2=O | 3.37 µM (active) | –
3 | O=CNNC=O | inactive | –
4 | CN1C(CSCC(F)(F)F)Nc2cc(Cl)c(S(N)(=O)=O)cc2S1(=O)=O (stereo not given) | inactive | –
5 | CC(C)COC(=O)COc1cc(Cl)c(Cl)cc1Cl | inactive | –
6 | N[C@@H](Cc1cc(I)c(O)c(I)c1)C(=O)O | inactive | –
7 | CCC(Cl)CC(Cl)C(Cl)C(Cl)C(Cl)C(C)Cl (stereo not given) | – | 11.4% [at 19 µM]
8 | Cc1ccc(S(=O)(=O)NC(=O)NC2CCCCC2)cc1 | inactive | –
9 | CCOCCC(=O)OCC | inactive | –
10 | Nc1cccc2c(N)cccc12 | inactive | –
11 | OCC(CO)n1cnc(-c2ccc(F)cc2)c1-c1ccnc(Oc2ccccc2)n1 | inactive | –
12 | C=C(C)C(=O)OCCC(F)(F)C(F)(F)C(F)(F)C(F)(F)C(F)(F)C(F)(F)F | inactive | –
13 | CS(=O)(=O)c1ccc([C@@H](C[C@H]2CCC(=O)C2)C(=O)Nc2cnccn2)cc1Cl | inactive | –
14 | NC(=O)c1ccccc1[N+](=O)[O-] | inactive | –
15 | COC(OC)OC | inactive | –
16 | CNC1CCCN(c2c(F)cc3c(=O)c(C(=O)O)cn(C4CC4)c3c2OC)C1 (stereo not given) | inactive | –
17 | CCN(CC)CCNC(=O)c1cc(Cl)c(N)cc1OC | inactive | –
18 | O=C(/C=C/c1ccc([N+](=O)[O-])cc1)c1ccccc1 | inactive | –
19 | CC1CCCC(=O)C1=O (stereo not given) | inactive | –
20 | COc1ccc(C2C(=O)c3ccccc3C2=O)cc1 | inactive | –

Row | Compound | Potency | activation
21 | COc1cc(NCc2ccc3nc(N)nc(N)c3c2C)cc(OC)c1OC | inactive | –
22 | CC(=O)OCCC1CCCCC1 | inactive | –
23 | FC(F)(F)C(F)(F)C(F)(F)C(F)(F)CCI | inactive | –
24 | COc1cc(S(=O)(=O)Nc2ccccc2)c(OC)cc1N | inactive | –
25 | Cc1cccc2sc(N)nc12 | inactive | –
26 | CC(=O)OCCC(C)CC(C)(C)C (stereo not given) | inactive | –
27 | O=C(O)CO | inactive | –
28 | Cc1ccc2c(c1)CCCN2 | inactive | –
29 | CCO[Si](C)(CCCOCC1CO1)OCC (stereo not given) | inactive | –
30 | CC1CCc2nccnc21 (stereo not given) | inactive | –
31 | O=[N+]([O-])C1(Br)COCOC1 | inactive | –
32 | CC(C)N(C)C | inactive | –
33 | O=C1[C@@H]2[C@H]3CC[C@H](C3)[C@@H]2C(=O)N1CCCCN1CCN(c2ncccn2)CC1 | inactive | –
34 | CC(=O)OC(C)C[N+](C)(C)C (stereo not given) | inactive | –
35 | CC(C)c1ccc(C#N)cc1 | inactive | –
36 | CC(C)C(O)C(C)(C)CO (stereo not given) | inactive | –
37 | CC12CC3CC(C)(C1)CC(N)(C3)C2 | inactive | –
38 | CCCCCCCC(=O)Oc1c(Br)cc(C#N)cc1Br | inactive | –
39 | CC(C)N=C=NC(C)C | inactive | –
40 | CCOC(=O)c1c(N)sc2c1CCN(Cc1ccccc1)C2 | inactive | –
